Assay outcomes as filed in PubChem BioAssay.
A selection: hits, their analogues and other compounds. The true share with any hit is near 7.9%.
SW480 rereplic = A quantitative high throughput screen for small molecules that induce DNA re-replication in SW480 colon adenocarcinoma cells; SW480 DNA re-replication, Hoechst DNA content imaging, 48 h; Potency, µM (doses to about 46.1 µM), for inactives: top-dose re-replication activation, usual class: activators; 1.8% of 340,000 active; AID 624297, 2012; note: % of control where 0% means no effect; nearly all actives have a fitted effect of over 55% in size
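SW480 cells exposed to compounds for 48 hr at 37 C, 5% CO2, then Hoechst-stained 40 min. Nuclear DNA content imaged by fluorescence scanning (405 nm excitation, 500-530 nm emission); re-replication scored as increased high-intensity nuclei.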
HT1080NT lethal = qHTS for induction of synthetic lethality in tumor cells producing 2HG: qHTS for the HT-1080-NT fibrosarcoma cell line; HT-1080-NT fibrosarcoma viability, CellTiter-Glo ATP luminescence, 48 h; Potency, µM (top dose mostly 46.1 µM), inactives show at the top dose activity, negative = less viability, most hits filed as cytotoxic; 1.6% of 360,000 active; AID 686970, 2013;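 note: NT is the 2HG producing partner of a matched IDH1 knockdown line; 0% = DMSO-treated cells and -100% = media-only wells without cells; nearly all actives have a fitted effect of over 55% in size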
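Luminescent CellTiter-Glo readout after 48 hours of compound exposure at 37 degrees C defined viability of HT-1080-NT cells. Activity was normalized to DMSO wells and cell-free media wells; concentration-response curves were fitted and assigned curve classes.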
KB-V1 cytotox = qHTS assay for MDR1-selective chemotherapeutics: Primary screen using the drug-selected MDR subline cells KB-V1 | KB-V1 MDR cells viability, CellTiter-Glo, 72 h | 3.4% of 400,000 active | Potency, µM (highest dose often 46.1 µM), actives largely listed as cytotoxic; note: % is set by controls: 0 for no effect and ±100 for the full control effect; nearly all actives have a fitted effect of over 60% in size
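Luminescent ATP read-out (CellTiter-Glo, 10 min) measures survival of drug-selected KB-V1 MDR cells after 72 h, 37 degrees C compound exposure. Medium: phenol-red-free DMEM, 10% FBS. Values from fitted concentration-response curves.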
MCF10A rerep = A quantitative high throughput screen for small molecules that induce DNA re-replication in MCF 10a normal breast cells | MCF 10A DNA re-replication, Hoechst nuclear intensity, 48 h | Potency, µM (top dose mostly 46.1 µM), for inactives: at the top dose activity, positive = re-replication, actives largely listed as activators | 2.9% of 350,000 active | AID 624296, 2012; note: % of control where 0% means no effect; nearly all actives have a fitted effect of over 50% in size
HT1080 IDH1KD tx = qHTS for induction of synthetic lethality in tumor cells producing 2HG: qHTS for the HT-1080-IDH1KD cell line | Potency, µM (highest dose often 46.1 µM), for the others: top-dose activity, negative = toxicity, usual class: cytotoxic | 2% of 360,000 active | HT-1080 IDH1 knockdown viability, ATP luminescence, 48 h | AID 686971, 2013;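 note: 0% = DMSO wells and -100% = cell-free medium wells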
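IDH1KD HT-1080 cells, 750/well, RPMI + 5% FBS; compound pinned after 2 h settling; 48 h, 37 °C; CellTiter-Glo luminescence; % activity normalised to DMSO and no-cell wells; curves fitted, classed by r2 and efficacy.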
KB-3-1 tox = qHTS assay for MDR1-selective chemotherapeutics: Primary screen using the parental adenocarcinoma cell KB-3-1; Potency, µM (top dose mostly 46.1 µM), most hits filed as cytotoxic; KB-3-1 viability, CellTiter-Glo ATP luminescence, 72 h; 1.4% of 400,000 active; note: % is set by controls: 0 for no effect and ±100 for the full control effect; nearly all actives have a fitted effect of over 60% in size
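Viability of parental KB-3-1 cells, measured by CellTiter-Glo luminescence, followed a 72 h incubation at 37 °C with pinned compounds in phenol-red-free DMEM containing 10% FBS.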
Numbers without * were called inactive; i = inactive; u = inconclusive; x = no result shown; [ ] = dose if it differs, or a comment. Calls come from the whole dose curve; as a rule, active = well fitted curve in the direction sought with a large enough effect; inconclusive = small, poorly fitted or top-dose-only effect, or another doubt; inactive = no such curve, though single readings can be large; an effect the other way counts as inactive or inconclusive. Potency is the fitted concentration of half-maximal effect.

SMILES | SW480 rereplic | HT1080NT lethal | KB-V1 cytotox | MCF10A rerep | HT1080 IDH1KD tx | KB-3-1 tox
COc1ccc(C(=O)Nc2ccccc2C(=O)NCc2cccnc2)cc1OC | 10% | 0% | x | 4% | 1% | x
Cc1ccc(S(=O)(=O)CC(=O)Nc2ccccn2)cc1 | -8% | 0% | i | 5% | 1% | i
Cc1ccc(NC(=O)CSc2nc(-c3ccc(F)cc3)cc(C(F)(F)F)c2C#N)cc1 | x | x | i | x | x | i
CCCC(=O)NC(NC(=S)Nc1ccc(N=Nc2ccccc2)cc1)C(Cl)(Cl)Cl (stereo not given) | 6% | u | 18µM* | 13µM* | 18µM* | 15µM*
O=C(Nc1ccc2c(c1)N(S(=O)(=O)c1cccs1)CCC2)c1c(F)cccc1F | 0% | 5% | i | 12% | 3% | i
C=CC(=O)N1C/C(=C/c2ccccc2)C(=O)/C(=C\c2ccccc2)C1 | u | -2% | u | 19% | 4.1µM* | 4.1µM*
CC(=O)Nc1cc(-c2ccc(F)cc2)cn2c(-c3ccc(F)c(Cl)c3)cnc12 | x | u | i | x | u | i
Cc1nn(Cc2ccccc2)c(C)c1NC(=O)CSc1nc2sc3c(c2c(=O)n1C)CCC3 | -7% | 0% | u | 1% | -9% | 9.2µM*
Oc1ccccc1N=Nc1ccccc1O | u | u | u | 19% | u | 7.3µM*
CCOc1ccc(S(=O)(=O)N2CCN(C(=S)NCc3ccccc3)CC2)cc1 | -2% | 27% | 18µM* | u | -8% | i
N#Cc1ccc(OCC(=O)OCC(=O)Nc2cc(C(F)(F)F)ccc2N2CCOCC2)cc1 | -4% | 2% | i | 0% | -5% | i
Cc1cc2oc(=O)cc(CN3CCOCC3)c2cc1O | -6% | 0% | i | 7% | 6% | i
CCOC(=O)Cn1c(S(=O)(=O)Cc2ccc(Cl)cc2)nc(-c2ccccc2)c1-c1ccccc1 | 8% | u | 7.3µM* | u | u | u
O=C(CCN1CCOCC1)NNC(=O)Nc1cccc(C(F)(F)F)c1 | -4% | 4% | i | 1% | 5% | i
CCCCSc1cnn(-c2ccccc2)c(=O)c1SCCCC | u | u | 18µM* | u | -13% | 18µM*
C/C(=N\NC(=O)c1nnn(-c2nonc2N)c1CN(C)c1ccccc1)c1ccccc1O | 3.3µM* | u | i | u | u | 6.5µM*
CCOC(=O)[C@]12CCCC=C1N(Cc1ccc3c(c1)OCO3)C(=O)[C@H](CC(=O)NCCCOC)C2 | x | 12% | i | x | 2% | i
Cc1cccc(-n2ncc3c(N)ncnc32)c1 | 1% | -2% | 8.2µM* | -2% | -7% | u
CCc1ccc(-c2nc(CN3CCC(C(=O)N4CCN(c5ccccc5)CC4)CC3)c(C)o2)cc1 | u | -13% | 8.2µM* | u | -16% | i
CON(C)c1nc(OCCNC(=O)OCc2ccc(Cl)cc2C)nc(N(C)C)n1 | -1% | -5% | 1.6µM* | 7% | -3% | i
N#C/C(=C(/O)c1cccc(F)c1)c1nc2ccccc2s1 | -5% | -2% | 2.9µM* | 11% | -2% | 5.8µM*
Cc1ccccc1Sc1ncnc2onc(C)c12 | -8% | -4% | i | u | -4%[9.24 µM] | u
CN(Cc1cnc2nc(N)nc(N)c2n1)c1ccc(C(=O)NC(CCC(=O)O)C(=O)O)c2ccccc12 (stereo not given) | u | u | i | 8% | 0.0058µM* | u
CC(C)(C)c1ccccc1OCC(=O)Nc1ccccc1C(=O)NCc1cccnc1 | 10% | u | 18µM* | u | u | i
CC1(C)C2CCC1(CS(=O)(=O)NCc1ccc(Cl)cc1Cl)C(=O)C2 (stereo not given) | -24% | -19% | 10µM* | u | -14% | u
SMILES | SW480 rereplic | HT1080NT lethal | KB-V1 cytotox | MCF10A rerep | HT1080 IDH1KD tx | KB-3-1 tox
Cc1ccc(NC(=O)CCSc2nnc(-c3ccco3)o2)cc1 | -3% | 3% | 23µM* | 6% | 4% | u
O=C(NCc1cccnc1)C(=O)NCC1OCCCN1S(=O)(=O)c1ccc(F)cc1 (stereo not given) | -6% | 5% | i | -3% | -2% | i
CCOC(=O)c1c(C)[nH]c(C(=O)OCC(O)=C(C#N)c2nc3ccccc3[nH]2)c1C | u | u | u | 13µM* | u | i
COc1ccc(-n2c(COc3cccc4ccccc34)nnc2SCC#N)cc1 | -3% | u | i | u | u | u
O=C(NC1CCCCC1)N1CCN(c2nc(-c3ccccc3)cs2)CC1 | 1% | -25% | 12µM* | u | u | i
CC1(C)OC(C(N)=O)C(C(N)=O)O1 (stereo not given) | 1% | 2% | i | 1% | 10% | i
C=CCN(c1ccccc1)S(=O)(=O)c1cccc(C(=O)NC2CCN(Cc3ccccc3)CC2)c1 | u | -5% | u | u | -15% | 21µM*
COc1ccc2cc(CN(Cc3ccco3)Cc3nnnn3C3CCCCC3)c(=O)[nH]c2c1 | u | u | u | 35% | u | i
O=C(COc1ccc(C(=O)c2ccccc2)cc1)NCC1CCCCC1 | 0% | -9% | i | 18µM* | -15% | i
CN(CC(=O)OCC(=O)NCc1ccccc1)S(=O)(=O)c1ccc(F)cc1 | 16% | -4% | i | -4% | -9% | i
CCOc1ccc(OCC)c(NC(=O)CN2CCN(c3cccc(C)c3)C(C)C2)c1 (stereo not given) | u | -3% | u | 15µM* | 2% | u
CC(=O)c1ccc(CCCCCCCCCC(=O)O)s1 | -69% | 0% | i | 31% | 2% | i
O=C(O)/C=C/C(=O)Nc1ccc(Cl)c(C(=O)O)c1 | -4% | 3% | u | 2% | 7% | i
COc1ccccc1NC(=O)CN1CCN(CC(=O)Nc2ccc(OCc3ccccc3)cc2)CC1 | 14% | u | u | 5% | u | i
Cc1[nH]c2ccccc2c1/C=C/c1nc2ccccc2c(=O)[nH]1 | 16µM* | u | u | 23µM* | 16µM* | u
